Measured values published in PubChem BioAssay AID1159580 (chemical genetic matrix, 2015).
Among all 5,500 compounds or so, about 2,000 (36%) were called active. Not shown: some 18% with an inconclusive outcome. Rule as the data show it: active = normalized growth mostly below about 0.91 (no sharp cut-off); inconclusive = no clear call, values can overlap the other calls; inactive = mostly above about 0.92. This is one part of the list.

Assay: chemical genetic growth profiling, strain panel (AID 1159580);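 also: tested at 20 µM; growth read once vehicle control cultures reached saturation at 30 °C; 1 = growth at the plate median or of vehicle wells; lower values mean less growth of the strain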
Conditions: growth OD
[1] = S. cerevisiae deletion strains, locus YAL013W, strain DEP1, active compounds read low
[2] = S. cerevisiae deletion strains, locus YBR229C, strain ROT2, active compounds read low
[3] = S. cerevisiae deletion strains, locus YDL101C, strain DUN1, active compounds read low
[4] = S. cerevisiae deletion strains, locus YDL134C, strain PPH21, active compounds read low
[5] = S. cerevisiae deletion strains, locus YDR150W, strain NUM1, active compounds read low
[6] = S. cerevisiae deletion strains, locus YEL061C, strain CIN8, active compounds read low
[7] = S. cerevisiae deletion strains, locus YGR078C, strain PAC10, active compounds read low
[8] = S. cerevisiae deletion strains, locus YHR030C, strain SLT2, active compounds read low
[9] = S. cerevisiae deletion strains, locus YJR043C, strain POL32, active compounds read low
[10] = S. cerevisiae deletion strains, locus YLR039C, strain RIC1, active compounds read low
[11] = S. cerevisiae deletion strains, locus YLR262C, strain YPT6, active compounds read low
[12] = S. cerevisiae deletion strains, locus YMR307W, strain GAS1, active compounds read low
[13] = S. cerevisiae deletion strains, locus YNL153C, strain GIM3, active compounds read low
[14] = S. cerevisiae deletion strains, locus YPL055C, strain LGE1, active compounds read low
[15] = S. cerevisiae deletion strains, locus YPL241C, strain CIN2, active compounds read low

Measured: normalized growth

COC(=O)c1cccc(NC(=O)CC2C(=O)NCCN2C(=O)c2cccs2)c1 (stereo not drawn)
inactive: [1] 1.02 | [2] 1.02 | [3] 1 | [4] 1.04 | [5] 0.982 | [6] 1.01 | [7] 1.01 | [8] 1.07 | S. cerevisiae deletion strains, locus YHR087W, strain rtc3, active compounds read low 0.987 | S. cerevisiae deletion strains, locus YJL187C, strain SWE1, active compounds read low 0.989 | [9] 1.02 | S. cerevisiae deletion strains, locus YJR075W, strain HOC1, active compounds read low 1.01 | [10] 1.02 | S. cerevisiae deletion strains, locus YLR058C, strain SHM2 (second series), active compounds read low 0.996 | S. cerevisiae deletion strains, locus YLR085C, strain ARP6, active compounds read low 0.997 | [11] 1.08 | S. cerevisiae deletion strains, locus YML094W, strain GIM5, active compounds read low 0.993 | S. cerevisiae deletion strains, locus YMR219W, strain ESC1, active compounds read low 1.01 | S. cerevisiae deletion strains, locus YMR263W, strain SAP30, active compounds read low 0.958 | [12] 1.01 | S. cerevisiae deletion strains, locus YNL128W, strain TEP1, active compounds read low 1.01 | [13] 1.01 | S. cerevisiae deletion strains, locus YNL298W, strain CLA4 (second series), active compounds read low 1.04 | S. cerevisiae deletion strains, locus YNL322C, strain KRE1, active compounds read low 1 | S. cerevisiae deletion strains, locus YNR030W, strain Alg12, active compounds read low 1.03 | [14] 0.941 | [15] 1.01 | S. cerevisiae deletion strains, locus YPR135W, strain CTF4, active compounds read low 1.1 | S. cerevisiae strains, strain wild type, active compounds read low 1.02

O=c1cc(CO)occ1O
inactive: [1] 1.02 | S. cerevisiae deletion strains, locus YBR021W, strain FUR4, active compounds read low 1 | [2] 1 | S. cerevisiae deletion strains, locus YCL029C, strain bik1, active compounds read low 1.02 | S. cerevisiae deletion strains, locus YDL035C, strain GPR1, active compounds read low 1.03 | S. cerevisiae deletion strains, locus YDL074C, strain BRE1, active compounds read low 1.03 | [3] 1 | [4] 1.01 | S. cerevisiae deletion strains, locus YDL185W, strain tfp1, active compounds read low 1.03 | S. cerevisiae deletion strains, locus YDL192W, strain arf1, active compounds read low 1.02 | S. cerevisiae deletion strains, locus YDR101C, strain arx1, active compounds read low 1.03 | [5] 1.01 | S. cerevisiae deletion strains, locus YDR162C, strain NBP2, active compounds read low 1.04 | S. cerevisiae deletion strains, locus YDR318W, strain mcm21, active compounds read low 1.02 | S. cerevisiae deletion strains, locus YDR388W, active compounds read low 1.02 | S. cerevisiae deletion strains, locus YDR502C, strain sam2, active compounds read low 1.03 | [6] 1 | S. cerevisiae deletion strains, locus YER110C, active compounds read low 1.04 | S. cerevisiae deletion strains, locus YER155C, strain BEM2, active compounds read low 1 | S. cerevisiae deletion strains, locus YER167W, strain BCK2, active compounds read low 1.01 | S. cerevisiae deletion strains, locus YGL078C, strain dbp3, active compounds read low 1.03 | S. cerevisiae deletion strains, locus YGL086W, strain mad1, active compounds read low 1 | S. cerevisiae deletion strains, locus YGL248W, strain PDE1, active compounds read low 1 | [7] 1.01 | S. cerevisiae deletion strains, locus YGR135W, strain pre9, active compounds read low 1.05 | S. cerevisiae deletion strains, locus YGR229C, strain SMI1, active compounds read low 1.01 | S. cerevisiae deletion strains, locus YGR252W, strain gcn5, active compounds read low 1.05 | [8] 1 | S. cerevisiae deletion strains, locus YHR079C, strain IRE1 (second series), active compounds read low 1.03 | S. cerevisiae deletion strains, locus YHR094C, strain hxt1, active compounds read low 1.02 | S. cerevisiae deletion strains, locus YHR129C, strain ARP1, active compounds read low 1.01 | S. cerevisiae deletion strains, locus YHR200W, strain rpn10, active compounds read low 1.03 | S. cerevisiae deletion strains, locus YIL066C, strain RNR3, active compounds read low 1.01 | S. cerevisiae deletion strains, locus YIL073C, strain SPO22, active compounds read low 1.15 | S. cerevisiae deletion strains, locus YIL125W, strain kgd1, active compounds read low 1.02 | S. cerevisiae deletion strains, locus YIR030C, strain dcg1, active compounds read low 1.02 | S. cerevisiae deletion strains, locus YJL095W, strain BCK1, active compounds read low 1.02 | S. cerevisiae deletion strains, locus YJL134W, strain LCB3, active compounds read low 1.01 | S. cerevisiae deletion strains, locus YJL168C, strain set2, active compounds read low 1.04 | S. cerevisiae deletion strains, locus YJL187C, strain SWE1 (second series), active compounds read low 1.01 | [9] 1.02 | S. cerevisiae deletion strains, locus YKL009W, strain mrt4, active compounds read low 1.03 | S. cerevisiae deletion strains, locus YKL068W, active compounds read low 1.01 | S. cerevisiae deletion strains, locus YKL085W, strain MDH1 (second series), active compounds read low 1.01 | S. cerevisiae deletion strains, locus YKL085W, strain MDH1, active compounds read low 1.01 | S. cerevisiae deletion strains, locus YKR001C, strain vps1, active compounds read low 1.03 | [10] 1.04 | S. cerevisiae deletion strains, locus YLR058C, strain SHM2, active compounds read low 1 | S. cerevisiae deletion strains, locus YLR102C, strain apc9, active compounds read low 1.02 | [11] 1.08 | S. cerevisiae deletion strains, locus YLR268W, strain sec22, active compounds read low 1.02 | S. cerevisiae deletion strains, locus YLR330W, strain CHS5, active compounds read low 1 | S. cerevisiae deletion strains, locus YLR342W, strain FKS1 (second series), active compounds read low 1.04 | S. cerevisiae deletion strains, locus YLR371W, strain rom2, active compounds read low 1.04 | S. cerevisiae deletion strains, locus YLR418C, strain cdc73, active compounds read low 1.06 | S. cerevisiae deletion strains, locus YML016C, strain PPZ1, active compounds read low 1 | S. cerevisiae deletion strains, locus YML032C, strain rad52, active compounds read low 1.04 | S. cerevisiae deletion strains, locus YML124C, strain tub3, active compounds read low 1.02 | S. cerevisiae deletion strains, locus YMR078C, strain ctf18, active compounds read low 1.03 | S. cerevisiae deletion strains, locus YMR223W, strain ubp8, active compounds read low 1.06 | [12] 1.07 | S. cerevisiae deletion strains, locus YNL067W, strain RPL9B, active compounds read low 1.03 | [13] 1.01 | S. cerevisiae deletion strains, locus YNL233W, strain BNI4, active compounds read low 1.01 | S. cerevisiae deletion strains, locus YNL250W, strain rad50, active compounds read low 1.05 | S. cerevisiae deletion strains, locus YNL271C, strain bni1, active compounds read low 1.02 | S. cerevisiae deletion strains, locus YNL298W, strain CLA4, active compounds read low 1.04 | S. cerevisiae deletion strains, locus YNL307C, strain MCK1, active compounds read low 1.03 | S. cerevisiae deletion strains, locus YNR052C, strain pop2, active compounds read low 1.01 | S. cerevisiae deletion strains, locus YOL012C, strain htz1 1.34 | S. cerevisiae deletion strains, locus YOL147C, strain pex11, active compounds read low 1.03 | S. cerevisiae deletion strains, locus YOR061W, strain CKA2, active compounds read low 1.01 | S. cerevisiae deletion strains, locus YOR069W, strain VPS5, active compounds read low 1 | S. cerevisiae deletion strains, locus YOR136W, strain idh2, active compounds read low 1.02 | S. cerevisiae deletion strains, locus YOR144C, strain elg1, active compounds read low 1.03 | S. cerevisiae deletion strains, locus YOR184W, strain ser1, active compounds read low 1.04 | S. cerevisiae deletion strains, locus YOR316C, strain cot1, active compounds read low 1.01 | [14] 1.02 | [15] 1.01 | S. cerevisiae deletion strains, locus YPR119W, strain clb2, active compounds read low 1.03 | S. cerevisiae deletion strains, locus YPR141C, strain kar3, active compounds read low 1.01 | S. cerevisiae deletion strains, locus YPR163C, strain tif3, active compounds read low 1.04 | S. cerevisiae deletion strains, locus YPR167C, strain met16, active compounds read low 1.02 | S. cerevisiae deletion strains, strain wtn01, active compounds read low 1.01
